# From publication PMC8384837, “Expanding the binding specificity for RNA recognition by a PUF domain”
# Changes are numbered by the printed parent chain.
# Columns and labels:
# Assay in all cases: yeast three-hybrid, YBZ-1, SC-Leu-His + 0.5 mM 3-AT, 4 days
# Conditions in all cases: tags: N-Gal4 AD-HA kept; label: inside an RPR1-promoter hybrid RNA with tandem MS2 sites; ssRNA
# [1] = biological target: PUM1 PUF domain R4-RWP (Homo sapiens, UniProt Q14671 828-1176, N971R;H972W;Q975P)
# In short: (§1)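 Matching RNA elements and Pumilio-1 PUF domain libraries, randomized at the three base-contacting residues of every repeat, were co-expressed from a centromeric plasmid in strain YBZ-1 (LexA–MS2 coat fusion, HIS3 reporter). The repeat regions were PCR-amplified and Illumina-sequenced from cells grown four days on SC-Leu (input) or SC-Leu-His + 0.5 mM 3-AT (selection). The interaction score is the log change in variant frequency from input to selection. It is computed in log2, with a pseudocount of 1 for absent variants.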
# [2] = biological target: T1, PUM1 PUF domain R6-MWS (Homo sapiens, UniProt Q14671 828-1176, N1043M;Y1044W;Q1047S)
# T1 sequence: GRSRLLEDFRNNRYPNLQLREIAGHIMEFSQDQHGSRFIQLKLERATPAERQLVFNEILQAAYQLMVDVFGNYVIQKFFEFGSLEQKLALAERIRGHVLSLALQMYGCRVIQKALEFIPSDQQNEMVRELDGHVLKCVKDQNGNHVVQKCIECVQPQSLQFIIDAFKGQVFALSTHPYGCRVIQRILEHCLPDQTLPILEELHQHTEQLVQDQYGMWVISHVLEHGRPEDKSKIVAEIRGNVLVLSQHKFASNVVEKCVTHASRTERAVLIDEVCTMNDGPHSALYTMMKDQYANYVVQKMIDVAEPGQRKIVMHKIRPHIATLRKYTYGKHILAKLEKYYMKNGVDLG
# In short: as §1
# [3] = biological target: T2, PUM1 PUF domain R6-QRR (Homo sapiens, UniProt Q14671 828-1176, N1043Q;Y1044R;Q1047R)
# T2 sequence: T1 sequence with M216Q, W217R, S220R
# In short: as §1
# [4] = biological target: PUM1 PUF domain R8-RYS (Homo sapiens, UniProt Q14671 828-1176, N1122R;Q1126S)
# In short: as §1
# [5] = biological target: PUM1 PUF domain R4-SRI (Homo sapiens, UniProt Q14671 828-1176, N971S;H972R;Q975I)
# In short: as §1
# [6] = biological target: T3, PUM1 PUF domain R6-CFI (Homo sapiens, UniProt Q14671 828-1176, N1043C;Y1044F;Q1047I)
# T3 sequence: T1 sequence with M216C, W217F, S220I
# In short: as §1
# [7] = biological target: PUM1 PUF domain R1-TGE (Homo sapiens, UniProt Q14671 828-1176, S863T;R864G;Q867E)
# In short: as §1
# [8] = biological target: PUM1 PUF domain R1-YTR (Homo sapiens, UniProt Q14671 828-1176, S863Y;R864T;Q867R)
# In short: as §1
# [9] = biological target: PUM1 PUF domain R1-HKR (Homo sapiens, UniProt Q14671 828-1176, S863H;R864K;Q867R)
# In short: as §1
# [10] = biological target: PUM1 PUF domain R1-TLE (Homo sapiens, UniProt Q14671 828-1176, S863T;R864L;Q867E)
# In short: as §1
# [11] = biological target: PUM1 PUF domain R1-RQE (Homo sapiens, UniProt Q14671 828-1176, S863R;R864Q;Q867E)
# In short: as §1
# [12] = biological target: PUM1 PUF domain R1-KCT (Homo sapiens, UniProt Q14671 828-1176, S863K;R864C;Q867T)
# In short: as §1
# [13] = biological target: PUM1 PUF domain R3-RSP (Homo sapiens, UniProt Q14671 828-1176, C935R;R936S;Q939P)
# In short: as §1
# [14] = biological target: PUM1 PUF domain R7-RRQ (Homo sapiens, UniProt Q14671 828-1176, S1079R;N1080R;E1083Q)
# In short: as §1
# [15] = biological target: PUM1 PUF domain R7-GCL (Homo sapiens, UniProt Q14671 828-1176, S1079G;N1080C;E1083L)
# In short: as §1
# [16] = biological target: PUM1 PUF domain R7-KSS (Homo sapiens, UniProt Q14671 828-1176, S1079K;N1080S;E1083S)
# In short: as §1
# [17] = biological target: PUM1 PUF domain R7-KRA (Homo sapiens, UniProt Q14671 828-1176, S1079K;N1080R;E1083A)
# In short: as §1
# [18] = biological target: PUM1 PUF domain R2-LWD (Homo sapiens, UniProt Q14671 828-1176, N899L;Y900W;Q903D)
# In short: as §1
# [19] = biological target: PUM1 PUF domain R5-KSM (Homo sapiens, UniProt Q14671 828-1176, C1007K;R1008S;Q1011M)
# In short: as §1
sequence,measurement,setting,value
GGCUAGAACUAGUGGAUCCCCCGGCGCCCGGCGGCUCGAGCCCGGGUAAGUGUAAAUAGUCUGCAUGCCGCCGGGCGCCAUGCCUGCAGGUCGACUCUAGAAAACAUG,binding signal,[1],5.93 log2 enrichment (interaction score)
same,binding signal,[2],5.31 log2 enrichment (interaction score)
same,binding signal,[3],6.35 log2 enrichment (interaction score)
same,binding signal,[4],4.4 log2 enrichment (interaction score)
same,binding signal,[5],3.08 log2 enrichment (interaction score)
GGCUAGAACUAGUGGAUCCCCCGGCGCCCGGCGGCUCGAGCCCGGGUAAGUGAAAAUAGUCUGCAUGCCGCCGGGCGCCAUGCCUGCAGGUCGACUCUAGAAAACAUG,binding signal,[2],2.78 log2 enrichment (interaction score)
same,binding signal,[6],5.68 log2 enrichment (interaction score)
GGCUAGAACUAGUGGAUCCCCCGGCGCCCGGCGGCUCGAGCCCGGGUAAGUGCAAAUAGUCUGCAUGCCGCCGGGCGCCAUGCCUGCAGGUCGACUCUAGAAAACAUG,binding signal,[3],5.8 log2 enrichment (interaction score)
GGCUAGAACUAGUGGAUCCCCCGGCGCCCGGCGGCUCGAGCCCGGGUAAGUGUAAAUUGUCUGCAUGCCGCCGGGCGCCAUGCCUGCAGGUCGACUCUAGAAAACAUG,binding signal,[7],3.46 log2 enrichment (interaction score)
same,binding signal,[8],6.22 log2 enrichment (interaction score)
same,binding signal,[9],3.25 log2 enrichment (interaction score)
same,binding signal,[10],4.15 log2 enrichment (interaction score)
GGCUAGAACUAGUGGAUCCCCCGGCGCCCGGCGGCUCGAGCCCGGGUAAGUGUAAAUGGUCUGCAUGCCGCCGGGCGCCAUGCCUGCAGGUCGACUCUAGAAAACAUG,binding signal,[7],2.92 log2 enrichment (interaction score)
same,binding signal,[11],1.2 log2 enrichment (interaction score)
same,binding signal,[12],3.31 log2 enrichment (interaction score)
same,binding signal,[10],3.5 log2 enrichment (interaction score)
GGCUAGAACUAGUGGAUCCCCCGGCGCCCGGCGGCUCGAGCCCGGGUAAGCGUAAAUAGUCUGCAUGCCGCCGGGCGCCAUGCCUGCAGGUCGACUCUAGAAAACAUG,binding signal,[4],6.43 log2 enrichment (interaction score)
GGCUAGAACUAGUGGAUCCCCCGGCGCCCGGCGGCUCGAGCCCGGGUAAGUGUAUAUAGUCUGCAUGCCGCCGGGCGCCAUGCCUGCAGGUCGACUCUAGAAAACAUG,binding signal,[5],1.38 log2 enrichment (interaction score)
GGCUAGAACUAGUGGAUCCCCCGGCGCCCGGCGGCUCGAGCCCGGGUAAGUGUAAUUAGUCUGCAUGCCGCCGGGCGCCAUGCCUGCAGGUCGACUCUAGAAAACAUG,binding signal,[13],4.96 log2 enrichment (interaction score)
GGCUAGAACUAGUGGAUCCCCCGGCGCCCGGCGGCUCGAGCCCGGGUAAGUGUAAGUAGUCUGCAUGCCGCCGGGCGCCAUGCCUGCAGGUCGACUCUAGAAAACAUG,binding signal,[13],1.39 log2 enrichment (interaction score)
GGCUAGAACUAGUGGAUCCCCCGGCGCCCGGCGGCUCGAGCCCGGGUAAGUGUAAAUCGUCUGCAUGCCGCCGGGCGCCAUGCCUGCAGGUCGACUCUAGAAAACAUG,binding signal,[8],6.08 log2 enrichment (interaction score)
same,binding signal,[11],2.21 log2 enrichment (interaction score)
same,binding signal,[12],6.39 log2 enrichment (interaction score)
GGCUAGAACUAGUGGAUCCCCCGGCGCCCGGCGGCUCGAGCCCGGGUAAGUUUAAAUAGUCUGCAUGCCGCCGGGCGCCAUGCCUGCAGGUCGACUCUAGAAAACAUG,binding signal,[14],5.4 log2 enrichment (interaction score)
same,binding signal,[15],2.65 log2 enrichment (interaction score)
same,binding signal,[16],4.3 log2 enrichment (interaction score)
same,binding signal,[17],3.25 log2 enrichment (interaction score)
GGCUAGAACUAGUGGAUCCCCCGGCGCCCGGCGGCUCGAGCCCGGGUAAGUGUAAAAAGUCUGCAUGCCGCCGGGCGCCAUGCCUGCAGGUCGACUCUAGAAAACAUG,binding signal,[18],5.97 log2 enrichment (interaction score)
GGCUAGAACUAGUGGAUCCCCCGGCGCCCGGCGGCUCGAGCCCGGGUAAGUCUAAAUAGUCUGCAUGCCGCCGGGCGCCAUGCCUGCAGGUCGACUCUAGAAAACAUG,binding signal,[16],2.54 log2 enrichment (interaction score)
same,binding signal,[17],5.25 log2 enrichment (interaction score)
GGCUAGAACUAGUGGAUCCCCCGGCGCCCGGCGGCUCGAGCCCGGGUAAGUGUCAAUAGUCUGCAUGCCGCCGGGCGCCAUGCCUGCAGGUCGACUCUAGAAAACAUG,binding signal,[19],3.66 log2 enrichment (interaction score)
